FBW7 activator: human FBW7 E3 ligase activation, primary screen; AlphaScreen FBW7–phospho-cyclin E peptide binding, activator screen; AID 1259310; normalized activity (activation), % at 26.1 µM; 650,000 tested, 0.13% active; Q969H0; in the data active = normalized activity above about 1.9%;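 note: purified mutant Fbw7 with reduced substrate affinity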
Target sequence (Q969H0 whole entry, looked up): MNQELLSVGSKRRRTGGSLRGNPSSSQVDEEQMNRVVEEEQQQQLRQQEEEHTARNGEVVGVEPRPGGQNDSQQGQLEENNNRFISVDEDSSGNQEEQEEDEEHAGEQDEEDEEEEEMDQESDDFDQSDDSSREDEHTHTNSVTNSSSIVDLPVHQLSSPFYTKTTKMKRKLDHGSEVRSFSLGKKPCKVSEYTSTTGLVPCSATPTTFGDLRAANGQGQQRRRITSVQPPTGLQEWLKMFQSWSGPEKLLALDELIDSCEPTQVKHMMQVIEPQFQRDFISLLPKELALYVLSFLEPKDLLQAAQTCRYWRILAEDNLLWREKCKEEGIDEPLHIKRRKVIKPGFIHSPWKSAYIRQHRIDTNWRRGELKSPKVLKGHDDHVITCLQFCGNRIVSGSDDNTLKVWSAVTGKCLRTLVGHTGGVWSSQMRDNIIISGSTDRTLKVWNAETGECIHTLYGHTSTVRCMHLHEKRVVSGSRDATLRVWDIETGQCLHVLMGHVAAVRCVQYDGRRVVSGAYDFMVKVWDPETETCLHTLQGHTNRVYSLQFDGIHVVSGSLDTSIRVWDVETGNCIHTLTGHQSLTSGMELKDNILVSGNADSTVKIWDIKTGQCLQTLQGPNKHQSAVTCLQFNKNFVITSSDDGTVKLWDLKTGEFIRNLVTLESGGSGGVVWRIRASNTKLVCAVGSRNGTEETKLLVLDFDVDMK
GPR151 activ: activates the human receptor GPR151; Q8TDV0; PathHunter beta-arrestin GPR151 cells, luminescence; activation, % at 11.2 µM; 650,000 tested, 1% active; AID 1508602; in the data active = activation above about 4.9%
MITF inh: human MITF inhibition, primary screen; inhibition, % at 2.6 µM; AID 1259374; O75030; AlphaScreen MITF homodimerization, bead proximity signal; 650,000 tested, 0.91% active; in the data active = inhibition above about 50%
TEAD-YAP inh: TEAD-YAP interaction inhibition; inhibition, % at 9.12 µM; 640,000 tested, 1.4% active; HEK-TIYL cells, TEAD-Gal4/YAP UAS-luciferase luminescence; AID 1259422; in the data active = inhibition above about 32%
MITF confirm: confirmation of human MITF inhibitors; shares compounds with MITF inh; AlphaScreen MITF homodimerization, biotin/His-MITF beads; inhibition, % at 2.6 µM; 4,700 tested, 16% active; AID 1259372;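 active = inhibition above a cutoff derived from the DMSO control wells, cut at about 28% in these data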;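 note: inhibitors lower the bead chemiluminescence by keeping MITF from dimerizing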
AlphaScreen intf2: counter-screen: compounds optically interfering with AlphaScreen | shares compounds with MITF inh | LysRS AlphaScreen counterscreen, signal interference, triplicate | inhibition, % at 2.6 µM | 4,700 tested, 7.6% active | AID 1259376;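 active = inhibition above a cutoff derived from the DMSO control wells, cut at about 30% in these data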
Large screens that a line does not name were inactive (follow-up assays come after a bar, where shown). Only some compounds are listed: those with a hit (about 3.5% of all), similar ones and a draw of the others.

O=C(c1ccccc1F)N1CCN(Cc2ccccc2Cl)CC1	none
COc1ccc(CN2CCN(Cc3ccc(F)cc3)CC2)c(OC)c1	MITF inh 81 | MITF confirm inactive | AlphaScreen intf2 inactive
CCCN1CCC(N2CCN(S(C)(=O)=O)CC2)CC1	MITF inh 68 | MITF confirm inactive | AlphaScreen intf2 inactive
CC(C)c1ccc(C2Oc3ccc(Br)cc3C3CC(c4ccccc4)=NN32)cc1 (centres undefined)	none
CC(=O)Nc1cnc(NC(=O)c2ccc(Cl)cc2)cc1C	TEAD-YAP inh 52
Cn1cccc1CN1CCN(C(=O)c2ccccc2F)CC1	MITF inh 54.0 | MITF confirm inactive | AlphaScreen intf2 inactive
Cc1ccc2nc(-c3ccc(NC(=O)c4ccc(I)cc4)cc3)oc2c1	none
C[C@@H](OCc1ccccc1)[C@@H]1NC(=O)[C@H]2CN(Cc3ccc(CN4CCCCC4)s3)CCN2C1=O	none
CCOC(=O)c1c(-c2ccc(F)cc2)csc1NC(=O)CN1CCN(CC)CC1	MITF inh 62.9 | MITF confirm inactive | AlphaScreen intf2 inactive
O=[N+]([O-])c1ccccc1CN1CCN(CCO)CC1	MITF inh 77 | MITF confirm inactive | AlphaScreen intf2 inactive
Cc1ccccc1/C=C1\N=C(c2cc(C3=N/C(=C/c4ccccc4C)C(=O)O3)cc(C3=N/C(=C/c4ccccc4C)C(=O)O3)c2)OC1=O	MITF inh 59 | MITF confirm 46 | AlphaScreen intf2 inactive
Cc1cc(C(C)(C)C)ccc1OCCCN1CCN(C)CC1	MITF inh 63.2 | MITF confirm inactive | AlphaScreen intf2 inactive
CN(C)CCN(C)Cc1cccc2ccccc12	MITF inh 60 | MITF confirm inactive | AlphaScreen intf2 inactive
Cc1ccc(N2C(=O)CC(Sc3ccc(F)cc3)C2=O)cc1 (centres undefined)	none
CCc1ccc2oc(-c3cccc(NC(C)=O)c3)nc2c1	none
COc1ccc(C)cc1S(=O)(=O)Nc1cccc(Br)c1	none
CCCOc1ccccc1C1NC(=O)NC(C)=C1C(=O)OC1CCC(C)CC1 (centres undefined)	none
O=C(CNC1CCCCCC1)Nc1ccc(C(=O)N2CCCCC2)cc1	none
CC(C)OC(=O)C1=C(N)OC2=C(C(=O)CC(C)(C)C2)C1c1ccc(Cl)cc1 (centres undefined)	none
COc1cccc(NC(=O)c2cc([N+](=O)[O-])ccc2Cl)c1	none
Cc1ccc(C(=O)OC/C(=N\O)c2ccccc2)cc1	none
CNC(=O)c1cc(F)ccc1Nc1cc(Nc2ccc3c(c2)CC(=O)N3)ncc1C(F)(F)F	none
CN(C)C(=O)c1ccc(-c2cccc(N(C)C)c2)nc1NCc1cccnc1	none
COc1ccc(C(=O)N2CCN(Cc3ccc(C(F)(F)F)cc3)CC2)cc1OC	MITF inh 51.1, TEAD-YAP inh 48.6 | MITF confirm inactive | AlphaScreen intf2 inactive
COc1ccc2cc(/C=N/Nc3ccc(S(=O)(=O)O)cc3)ccc2c1	MITF inh 65.8 | MITF confirm inactive | AlphaScreen intf2 inactive
c1ccc(CNc2nc(Nc3cccnc3)nc3nc[nH]c23)cc1	none
Cc1cccc(NC(=O)CSc2ccc(-c3ccccn3)nn2)c1	MITF inh 56.9 | MITF confirm 76.1 | AlphaScreen intf2 99.3
COc1ccc(CNC(=O)CN(C)Cc2ccc(C(C)(C)C)cc2)cc1	MITF inh 74.4 | MITF confirm inactive | AlphaScreen intf2 inactive
C=CCc1cc(OC)ccc1OCCCNCCOC	MITF inh 62 | MITF confirm inactive | AlphaScreen intf2 inactive
COCCNC(=O)c1ccc(Cn2c(SCc3ccncc3)nc3ccc(Br)cc3c2=O)cc1	none
O=C(NCC1Cc2cccc(-c3ccccc3C(F)(F)F)c2O1)c1cncs1 (centres undefined)	none
COc1ccc(CN2CCN(C(=O)c3ccccc3)CC2)c(OC)c1	MITF inh 60 | MITF confirm inactive | AlphaScreen intf2 inactive
CCN1CCN(C(=O)C(c2ccccc2)c2ccccc2)CC1	none
Cc1ncc2c(c1CNC(=O)Cc1cccs1)CCN(C(=O)C1(C)CCCCC1)C2	MITF inh 74.0 | MITF confirm inactive | AlphaScreen intf2 inactive
COc1cccc(-c2ccc(=O)n(CC(=O)NCC3CCCO3)n2)c1 (centres undefined)	MITF inh 51 | MITF confirm inactive | AlphaScreen intf2 inactive
Cc1ccc(CSc2nc3ccsc3c(=O)n2Cc2ccc(C)cc2)cc1	none
O=[N+]([O-])c1ccccc1CN1CCN(c2ccccn2)CC1	MITF inh 54.4 | MITF confirm inactive | AlphaScreen intf2 inactive
COc1ccc(C2=N/C(=C/c3ccc(F)cc3)C(=O)N2c2cccc(OC)c2)cc1	none
N#CC1=C(N)Oc2cc(N)ccc2C1c1cccc(Cl)c1 (centres undefined)	none
CN(C)c1cccc(Nc2ccc(-c3ccccc3C=O)cn2)c1	MITF inh 63 | MITF confirm 56 | AlphaScreen intf2 61
Cc1cc(Cl)cc(Cl)c1OCC(=O)Nc1ccc(O)c(-c2nc3ccccc3o2)c1	none
CCOC(=O)c1c(-c2ccc(OC)c(OC)c2)csc1NC(=O)CCN1CCN(C)CC1	MITF inh 81.0 | MITF confirm inactive | AlphaScreen intf2 inactive
O=C(CN1CCCCC1)NC(c1ccccc1)c1ccccc1	MITF inh 53.4 | MITF confirm inactive | AlphaScreen intf2 inactive
Cc1cc(C)cc(OCCCCn2cncn2)c1	MITF inh 61 | MITF confirm inactive | AlphaScreen intf2 inactive
CCNc1ncc(C)c(NCc2cccc(C(F)(F)F)c2)n1	none
Cc1ccccc1CSc1nc2ccccc2c(=O)n1CCCC(=O)NCc1ccccc1	none
O=C1CCCN1C(=O)CN1CCOCC1	MITF inh 53.2 | MITF confirm inactive | AlphaScreen intf2 inactive
CN(CC(=O)Nc1c2c(nc3ccccc13)N(C)CC2)Cc1ccccc1	MITF inh 65.1 | MITF confirm inactive | AlphaScreen intf2 inactive
Cc1nc(CN2CCN(S(C)(=O)=O)CC2)cs1	none
O=C(O)C1Nc2ccc(Oc3ccccc3)cc2C2C=CCC12 (centres undefined)	none
COCCNCCOCCOc1cc(C)cc(C(C)C)c1	MITF inh 52.6 | MITF confirm inactive | AlphaScreen intf2 inactive
O=C(c1ccc(Cn2c(=S)[nH]c3ccc(Br)cc3c2=O)cc1)N1CCN(c2ncccn2)CC1	none
COc1cc2c(cc1OC)C(c1ccc(C#N)cc1)NCC2 (centres undefined)	none
COC(=O)c1cc(COC(=O)c2cccc(S(=O)(=O)NCc3ccccc3)c2)oc1C	none
CCOc1ccc(S(=O)(=O)Nc2cc3c(C(=O)OCc4ccccc4)c(C)oc3c3ccccc23)cc1	none
COc1ccc(OC)c(/C=N/NC(=O)c2[nH]ncc2Br)c1	none
Cc1ccc(C(=O)OCc2cn3ccccc3n2)cc1	MITF inh 51 | MITF confirm inactive | AlphaScreen intf2 inactive
Cc1sc2ncn(CC(=O)NCC(=O)Nc3ccc4c(c3)OCO4)c(=O)c2c1C	MITF inh 55 | MITF confirm inactive | AlphaScreen intf2 inactive
OCCN1CCN(c2cc(-c3ccncc3)nc(-c3ccccc3)n2)CC1	none
COc1ccc2ccccc2c1CN1CCN(C(=O)c2ccncc2)CC1	MITF inh 65 | MITF confirm inactive | AlphaScreen intf2 inactive

Screens from PubChem BioAssay.
